The structures appear in SMILES notation. “And” between values parts separate entries of the source, which are not always exact repeats. Identical values can stand only once. Results filed as inconclusive are left out. The source made the active and inactive calls. Calls follow the shape of the dose curve; as a rule, active = well fitted cell-killing curve with a large enough effect; inconclusive = small, poorly fitted or top-dose-only effect, or effect the other way; inactive = no such curve, though single readings can be large or run the other way.

Among the data in PubChem BioAssay (NCATS) are Potency values, retold here.
Potency is read from the fitted curve at half-maximal effect.

The nature of this test: Quantitative High-Throughput drug screen in 47 multiple myeloma cell lines against the NCATS MIPE library collection: XG1_PLB cell viability assay (AID 1919866). Also: nearly all actives have a fitted effect of over 35% in size. The conditions noted are these: CellTiter-Glo ATP, 48 h; series mostly up to 45.8 µM. The method, boiled down:
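qHTS format: cells plated (500/well), pin-dosed with MIPE 4.0 compounds, kept 48 h at 37 °C. Readout was CellTiter-Glo luminescence, median RLU.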
For orientation: ATP-based viability assays read luminescence as a measure of living cells.
For the compound `c1ccc([C@H]2CN3CCSC3=N2)cc1`, the Potency is 16.6 µM (active). Next, `NC(=O)c1ccc(I)c([N+](=O)[O-])c1`: 18.7 µM (active). Next, `N[C@@H]1CONC1=O`: “inactive”; `CCc1cc(Nc2nccc(-c3c(-c4ccc(OC)c(C(=O)Nc5c(F)cccc5F)c4)nc4ccccn34)n2)c(OC)cc1N1CCC(N2CCN(S(C)(=O)=O)CC2)CC1`: 1.18 µM (active); `OCCn1cc(-c2cnc3nnn(Cc4ccc5ncccc5c4)c3n2)cn1`: “inactive”.

With `Fc1ccc(Cl)cc1-c1nc(Nc2ccncc2)c2nccnc2n1`, the Potency entry was “inactive”.

With `CN(C(=O)c1ccc(F)cc1C(F)(F)F)C1CCN(c2nnc(-c3ccnn3C)c3ccccc23)CC1`, the Potency was 13.2 µM (active).

In the case of `CN(C)c1ccc(Nc2nc(N)n(C(=O)c3c(F)cccc3F)n2)cc1`, the Potency is 0.935 µM (active).

Take `CNC[C@H](O)c1cccc(O)c1`: the Potency entry was “inactive”. In the case of `N=c1nc(N2CCCCC2)cc(N)n1O`, the Potency was 26.4 µM (active). For `CC(C)(C)NCC(O)c1ccc(O)c(CO)c1` (configuration not stated) the value was “inactive”. In the case of `O=C1[C@H](Cc2ccc(O)cc2)N2C(=O)CCN(C(=O)NCc3ccccc3)[C@H]2CN1Cc1cccc2ccccc12`, the Potency was 9.35 µM (active). For `NC(=O)c1cnccn1` the value was “inactive”. `COCC(=O)NCC=Cc1ccc2ncnc(Nc3ccc(Oc4ccc(C)nc4)c(C)c3)c2c1`: the Potency was 20.9 µM (active). Next, `Cc1cn[nH]c1`: 1.05 µM (active). For `CC(C=CC1=C(C)CCCC1(C)C)=CC=CC(C)=CC(=O)O` the value was 1.87 µM (active) and 16.6 µM (active); for `CCOc1cc(N2CCC(O)CC2)ccc1Nc1ncc2c(n1)N(C)c1ccccc1C(=O)N2C`, 5.9 µM (active). Turning to `O=C(C1CC1)N1CC[C@@H](Cn2c(-c3ccc(-c4ccc5occc5c4)cc3)nc3cnccc32)C1`, the Potency was 16.6 µM (active). Next, `Cc1cc(Nc2nc(N[C@@H](C)c3ncc(F)cn3)ncc2Cl)n[nH]1`: 2.64 µM (active); `Cn1cnc2c(F)c(Nc3ccc(Br)cc3Cl)c(C(=O)NOCCO)cc21`: 0.0935 µM (active). As for `COc1ccc([C@@H]2CC(=O)c3c(O)cc(O[C@@H]4O[C@H](CO[C@@H]5O[C@@H](C)[C@H](O)[C@@H](O)[C@@H]5O)[C@@H](O)[C@H](O)[C@@H]4O)cc3O2)cc1O`, the Potency is 4.18 µM (active). Next, `O=S(=O)(N=Cc1c(O)ccc2ccccc12)c1cccs1`: 20.9 µM (active).
